Growth inhibition data for nine compounds are collected here from PubChem BioAssay (NCI).

The panel holds about 79,000 compounds, 15% with a hit somewhere; the sample as a whole holds those more often. Unmarked numbers belong to inactive results. The source made the active and inactive calls. No stated cut-off is given here; in the data, active means growth inhibition above about 70%; inactive means the rest.

Assay [1] can be described thus: NCI Yeast Anticancer Drug Screen. Data for the rad50 strain (AID 155).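 Further: 0% = growth of vehicle-only cultures of the same strain.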 The settings on record: S. cerevisiae rad50 strain growth inhibition, active compounds read high. A digest of the protocol:
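Growth of the mutant yeast was measured after compound exposure and referenced to vehicle-treated cultures.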

Assay [2] can be described thus: NCI Yeast Anticancer Drug Screen. Data for the mec2-1 strain (AID 157). As to conditions: S. cerevisiae mec2-1 strain, active compounds read high. A digest of the protocol: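 Compounds were applied to mec2-1 yeast cells. Their growth was then compared with that of vehicle-treated cultures to give growth inhibition.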
A short description of assay [3]: NCI Yeast Anticancer Drug Screen. Data for the sgs1 mgt1 strain (AID 161).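 Further: 0% = growth of cultures given vehicle only.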 As to conditions: S. cerevisiae sgs1 mgt1 strain, active compounds read high. The procedure, abridged:
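Percent growth inhibition was derived by comparing compound-exposed mutant yeast with vehicle-exposed cultures. The strain carries alterations in DNA damage repair.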

Assay [4] can be described thus: NCI Yeast Anticancer Drug Screen. Data for the cln2 rad14 strain (AID 165).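 Further: 0% = growth equal to vehicle treated cultures.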 As to conditions: S. cerevisiae cln2 rad14 strain, active compounds read high. The procedure, abridged:
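Strain: cln2 rad14 yeast, altered in cell cycle control and DNA damage repair. Read-out: growth inhibition vs vehicle.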

Assay [5] in a line: NCI Yeast Anticancer Drug Screen. Data for the bub3 strain (AID 167). As to conditions: S. cerevisiae bub3 mutant strain, active compounds read high. A digest of the protocol:
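Whole-cell yeast assay. The mutant strain was incubated with compounds, and growth inhibition was determined by comparison with vehicle-treated cells.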

The nature of assay [6]: NCI Yeast Anticancer Drug Screen. Data for the mlh1 rad18 strain (AID 175). As to conditions: S. cerevisiae mlh1 rad18 strain growth inhibition, active compounds read high. A digest of the protocol: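 A repair-deficient yeast strain is exposed to test compound, and growth is scored relative to vehicle-treated controls.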
The mark [7] stands for this setting: at 5.0 µM (retest, dose inferred, filed as 0.5).
Where [8] appears, read: at 50.0 µM (retest, dose inferred, filed as 5.0).

In the case of `O=C(O)Cc1c(-c2noc(-c3ccccc3)c2CC(=O)O)noc1-c1ccccc1`, the growth inhibition was -10% in assay [1] (setting [7]); -3% in assay [1] (setting [8]); 28.5% in assay [1] (at 50.0 µM); 8% in assay [2] (setting [7]); -2% in assay [2] (setting [8]); 46.8% in assay [2] (at 50.0 µM). The growth inhibition in assay [3] (setting [7]) was -16%; in assay [3] (setting [8]), -8%; in assay [3] (at 50.0 µM) it was 26.6%; in assay [4] (setting [7]), 1%; in assay [4] (setting [8]), -10%; in assay [4] (at 50.0 µM), 58.4%. In addition, the growth inhibition is -7% in assay [5] (setting [7]); 0% in assay [5] (setting [8]); 97.1% (active) in assay [5] (at 50.0 µM); 4% in assay [6] (setting [7]); -9% in assay [6] (setting [8]); 40.1% in assay [6] (at 50.0 µM).
Regarding `O=C1C2=C(CCCC2)C(=O)C(Cl)C1Cl` (configuration not stated), the growth inhibition in assay [1] (setting [7]) is 36%; in assay [1] (setting [8]), 98% (active); in assay [1] (at 50.0 µM), 97.8% (active); in assay [2] (setting [7]), 32%; in assay [2] (setting [8]), 99% (active); in assay [2] (at 50.0 µM), 99.3% (active). Besides, the growth inhibition in assay [3] (setting [7]) was 24%; in assay [3] (setting [8]), 99% (active); in assay [3] (at 50.0 µM), 99.5% (active); in assay [4] (setting [7]), 9%; in assay [4] (setting [8]), 99% (active); in assay [4] (at 50.0 µM), 99.1% (active). Besides, the growth inhibition in assay [5] (setting [7]) was 56%; in assay [5] (setting [8]), 99% (active); in assay [5] (at 50.0 µM) it was 99.5% (active); in assay [6] (setting [7]), 62%; in assay [6] (setting [8]), 99% (active); in assay [6] (at 50.0 µM) it was 99.5% (active).
For the compound `CCC1=CCC2C(=O)c3cc4ccccc4cc3C(=O)C2C1` (configuration not stated), the growth inhibition in assay [1] (setting [7]) is 11%; in assay [1] (setting [8]), 26%; in assay [1] (at 50.0 µM), 89.3% (active); in assay [2] (setting [7]), 11%; in assay [2] (setting [8]), 64%; in assay [2] (at 50.0 µM), 96.2% (active). Moreover, the growth inhibition in assay [3] (setting [7]) was 9%; in assay [3] (setting [8]), -4%; in assay [3] (at 50.0 µM), 89.6% (active); in assay [4] (setting [7]), 2%; in assay [4] (setting [8]), 20%; in assay [4] (at 50.0 µM) it was 37.5%. For the same compound, the growth inhibition in assay [5] (setting [7]) was 10%; in assay [5] (setting [8]), 61%; in assay [5] (at 50.0 µM), 93% (active); in assay [6] (setting [7]), 7%; in assay [6] (setting [8]) it was 46%; in assay [6] (at 50.0 µM), 94.8% (active).
As for `COC(=O)c1ccc(NN)cc1`, the growth inhibition in assay [1] (setting [7]) was 12%; in assay [1] (setting [8]) it was 39%; in assay [1] (at 50.0 µM), 65.8%; in assay [2] (setting [7]) it was 4%; in assay [2] (setting [8]), 19%; in assay [2] (at 50.0 µM), 61%. Also, the growth inhibition in assay [3] (setting [7]) was 3%; in assay [3] (setting [8]) it was 17%; in assay [3] (at 50.0 µM), 36.1%; in assay [4] (setting [7]), 3%; in assay [4] (setting [8]) it was 42%; in assay [4] (at 50.0 µM), 46.1%. The growth inhibition was 3% in assay [5] (setting [7]); 85% (active) in assay [5] (setting [8]); 86% (active) in assay [5] (at 50.0 µM); 4% in assay [6] (setting [7]); 42% in assay [6] (setting [8]); 40.9% in assay [6] (at 50.0 µM).
For the compound `CC1=C(C(=O)Nc2cccc(Cl)c2)C(c2ccc([N+](=O)[O-])cc2)C(C(=O)Nc2cccc(Cl)c2)=C(C)N1`, the growth inhibition in assay [1] (setting [7]) was 44%; in assay [1] (setting [8]) it was 44%; in assay [1] (at 50.0 µM), 57.9%; in assay [2] (setting [7]), 52%; in assay [2] (setting [8]) it was 52%; in assay [2] (at 50.0 µM), 81.8% (active). The growth inhibition in assay [3] (setting [7]) is 34%; in assay [3] (setting [8]), 34%; in assay [3] (at 50.0 µM), 65%; in assay [4] (setting [7]), 32%; in assay [4] (setting [8]), 32%; in assay [4] (at 50.0 µM) it was 79.5% (active). The growth inhibition in assay [5] (setting [7]) was 49%; in assay [5] (setting [8]), 49%; in assay [5] (at 50.0 µM), 74.7% (active); in assay [6] (setting [7]) it was 51%; in assay [6] (setting [8]), 51%; in assay [6] (at 50.0 µM), 61.8%.
Consider `O=C(Sc1c(-c2ccccc2)c(=O)n(-c2ccccc2)c(=S)n1-c1ccccc1)c1cccs1`, for which the growth inhibition in assay [1] (setting [7]) is 37%; in assay [1] (setting [8]) it was 92% (active); in assay [1] (at 50.0 µM) it was 72.2% (active); in assay [2] (setting [7]), 39%; in assay [2] (setting [8]) it was 95% (active); in assay [2] (at 50.0 µM), 73.1% (active). The growth inhibition was 23% in assay [3] (setting [7]); 93% (active) in assay [3] (setting [8]); 77.9% (active) in assay [3] (at 50.0 µM); 25% in assay [4] (setting [7]); 92% (active) in assay [4] (setting [8]); 56% in assay [4] (at 50.0 µM). For the same compound, the growth inhibition in assay [5] (setting [7]) is 47%; in assay [5] (setting [8]), 95% (active); in assay [5] (at 50.0 µM), 84% (active); in assay [6] (setting [7]) it was 66%; in assay [6] (setting [8]) it was 95% (active); in assay [6] (at 50.0 µM), 77.6% (active).
On to `CCc1c(O)c(O)c(C(C)=O)c2c(O)c(-c3c(C)cc4c(CC)c(O)c(O)c(C(C)=O)c4c3O)c(C)cc12`, for which the growth inhibition in assay [1] (setting [7]) was -13%; in assay [1] (setting [8]), 96% (active); in assay [1] (at 50.0 µM), 94.2% (active); in assay [2] (setting [7]) it was 9%; in assay [2] (setting [8]), 96% (active); in assay [2] (at 50.0 µM), 95.3% (active). For the same compound, the growth inhibition in assay [3] (setting [7]) is -10%; in assay [3] (setting [8]) it was 96% (active); in assay [3] (at 50.0 µM), 95.2% (active); in assay [4] (setting [7]), -20%; in assay [4] (setting [8]), 94% (active); in assay [4] (at 50.0 µM) it was 92.9% (active). Moreover, the growth inhibition in assay [5] (setting [7]) is 11%; in assay [5] (setting [8]), 97% (active); in assay [5] (at 50.0 µM), 95.7% (active); in assay [6] (setting [7]), 7%; in assay [6] (setting [8]), 96% (active); in assay [6] (at 50.0 µM) it was 95.5% (active).
Regarding `O=C(O)CSC(=S)N1CCCC1`, the growth inhibition in assay [1] (setting [7]) is -4%; in assay [1] (setting [8]), 5%; in assay [1] (at 50.0 µM) it was 46%; in assay [2] (setting [7]), 2%; in assay [2] (setting [8]), 3%; in assay [2] (at 50.0 µM) it was -5.3%. Further, the growth inhibition in assay [3] (setting [7]) was -4%; in assay [3] (setting [8]), 4%; in assay [3] (at 50.0 µM), -14.5%; in assay [4] (setting [7]) it was 2%; in assay [4] (setting [8]), 2%; in assay [4] (at 50.0 µM) it was -40.7%. Moreover, the growth inhibition was 2% in assay [5] (setting [7]); -3% in assay [5] (setting [8]); -5.6% in assay [5] (at 50.0 µM); -4% in assay [6] (setting [7]); 8% in assay [6] (setting [8]); -15.8% in assay [6] (at 50.0 µM).
As for `O=Cc1ccc2ccc3ccccc3c2c1`, the growth inhibition was -8% in assay [1] (setting [7]); 85% (active) in assay [1] (setting [8]); 85.9% (active) in assay [1] (at 50.0 µM); 8% in assay [2] (setting [7]); 66% in assay [2] (setting [8]); 41.4% in assay [2] (at 50.0 µM). The growth inhibition is 6% in assay [3] (setting [7]); 56% in assay [3] (setting [8]); 79.1% (active) in assay [3] (at 50.0 µM); -19% in assay [4] (setting [7]); 94% (active) in assay [4] (setting [8]); 21.2% in assay [4] (at 50.0 µM). Moreover, the growth inhibition was -27% in assay [5] (setting [7]); 95% (active) in assay [5] (setting [8]); 70.8% (active) in assay [5] (at 50.0 µM); -7% in assay [6] (setting [7]); 93% (active) in assay [6] (setting [8]); 84.9% (active) in assay [6] (at 50.0 µM).
